From PubChem BioAssay (NCATS)
Results filed as inconclusive are left out. Activity calls are given as the source filed them. Unless noted, calls follow the shape of the dose curve; as a rule, active = well fitted curve in the direction sought with a large enough effect; inconclusive = small, poorly fitted or top-dose-only effect, or another doubt; inactive = no such curve, though single readings can be large; an effect the other way counts as inactive or inconclusive.

Assays:
[1] = Cellular Toxicity (caspase-3) HepG2 (AID 654);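 also: cells exposed to compound for 16 hours before reading; 0% = DMSO alone and 100% = caspase signal from 100 µM tamoxifen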
Method in brief: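 HepG2 cells (1500/well) in complete medium were treated with compounds for 16 hr at 37 °C. Caspase-3/7 activity was then read as luminescence from peptide-aminoluciferin cleavage. AC50 came from Hill fits, normalized to DMSO and 100 uM tamoxifen.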

[2] = Cellular Toxicity (caspase-3) Jurkat (AID 655);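 also: cells exposed to compound for 16 h at 37 °C before reading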
Method in brief: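 Luminescent Caspase-Glo 3/7 read-out (20 min, room temperature) after 16 h compound treatment at 37 C of 5000 Jurkat cells per well. AC50 derived by Hill-equation fitting, scaled between DMSO basal and 100 uM tamoxifen stimulation.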

[3] = Cellular Toxicity (caspase-3) HUV-EC-C (AID 656);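 also: 0% = DMSO basal and 100% = 100 µM tamoxifen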
Method in brief: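 Luminescent Caspase-Glo 3/7 readout after 16 h, 37 °C compound exposure of HUV-EC-C endothelial cells, 1000 per well, complete medium. AC50 derived by Hill fitting, with DMSO as baseline and 100 uM tamoxifen as full activation.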

[4] = Cellular Toxicity (caspase-3) SHSY5Y (AID 657)
Method in brief: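 Luminescent Caspase-Glo 3/7 read-out, 1 hr room temperature, follows 16 hours of compound treatment of SH-SY5Y cells at 37 °C. Normalization: DMSO basal, 10 uM staurosporine as 100%; AC50 values from Hill-equation concentration-response fits.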

[5] = Cellular Toxicity (caspase-3) BJ (AID 658);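 also: 0% = DMSO basal and 100% = 10 µM staurosporine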
Method in brief: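 Luminescent aminoluciferin-substrate cleavage reports caspase 3/7 activity in normal human BJ fibroblasts after 16 hr compound exposure at 37 °C. Normalized to DMSO (basal) and 10 uM staurosporine (100%); AC50 from Hill fit of concentration-response.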

[6] = Cellular Toxicity (caspase-3) MRC-5 (AID 659);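 also: 0% = DMSO basal and 100% = 10 µM staurosporine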
Method in brief: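 Luminescence from caspase-cleaved aminoluciferin substrate (Caspase-Glo 3/7, 1 hr RT) reports caspase 3/7 activity in MRC-5 lung fibroblasts after 16 hr compound exposure. Normalized to DMSO basal and 10 uM staurosporine as 100%; AC50 from Hill fits.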

[7] = Cellular Toxicity (caspase-3) Mesangial (AID 660);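 also: cells exposed to compound for 16 h before the caspase read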
Method in brief: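 Human renal glomerular mesangial cells (1000/well) were treated with compounds for 16 h at 37 °C in complete medium, then caspase 3/7 activity was read by Caspase-Glo luminescence. Data were normalized to DMSO and 100 uM tamoxifen; AC50 from Hill fits.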

[8] = Cellular Toxicity (caspase-3) SK-N-SH (AID 661);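 also: 0% = DMSO basal and 100% = 10 µM staurosporine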
Method in brief: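 SK-N-SH human neuroblastoma cells (1500/well) were treated with compounds for 16 hr at 37 °C in complete medium; caspase 3/7 activity was read by Caspase-Glo luminescence. AC50 came from Hill fits of data normalized to DMSO and 10 uM staurosporine.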

[9] = Cellular Toxicity (caspase-3) H-4-II-E (AID 663);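 also: cells exposed to compound for 16 hr before readout; 0% = DMSO basal and 100% = 100 µM tamoxifen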
Method in brief: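 Luminescence from caspase-cleaved aminoluciferin substrate, read 20 min after reagent addition, reports caspase 3/7 activation in rat H-4-II-E cells after 16 hr compound exposure. Normalized to DMSO (basal) and 100 uM tamoxifen (100%); AC50 from Hill fits.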

[10] = Cellular Toxicity (caspase-3) Hek293 (AID 664);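 also: cells exposed to compound for 16 h at 37 °C before readout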
Method in brief: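 HEK293 cells were exposed to compounds in complete medium for 16 hr at 37 °C, then caspase-3/7 activity was read by Caspase-Glo 3/7 luminescence after 20 min at room temperature. Data normalized to DMSO and 100 uM tamoxifen; AC50 from Hill fits.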

[11] = Cellular Toxicity (caspase-3) N2a (AID 665);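 also: compound exposure lasted 16 h at 37 °C before readout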
Method in brief: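 Mouse N2a neuroblastoma cells (1500/well) were treated with compounds for 16 h at 37 °C, then caspase-3/7 activity was read by Caspase-Glo luminescence after 1 h at room temperature. Data were normalized to DMSO and 10 uM staurosporine; AC50 from Hill fits.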

[12] = Cellular Toxicity (caspase-3) NIH 3T3 (AID 666);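 also: 0% = DMSO basal and 100% = 100 µM tamoxifen stimulation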
Method in brief: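 Mouse NIH 3T3 fibroblasts (1000 cells/well) were treated with compound for 16 hr at 37°C in complete medium; caspase-3/7 activity was read by Caspase-Glo luminescence. Normalized to DMSO and 100 uM tamoxifen; AC50 from Hill fits.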

[13] = Cellular Toxicity (caspase-3) Renal Proximal Tubule (AID 667);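 also: cells exposed to compound for 16 hours at 37 °C before detection; 0% = DMSO basal and 100% = 10 µM staurosporine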
Method in brief: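 Caspase 3/7 activation measured by luminescent aminoluciferin release in primary rat proximal tubule cells after 16 hr compound exposure at 37 °C. AC50 from Hill-fitted concentration-response, scaled between DMSO and 10 uM staurosporine.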

[14] = target: Tumor necrosis factor (Homo sapiens) (UniProt P01375); assay: qHTS assay to identify small molecules that stimulate Tumor Necrosis Factor-alpha (TNF-alpha) secretion (AID 651757; active = well fitted curve in the direction sought with a large enough effect in the signal ratio; the % refers to the signal ratio; also: 0% is about no effect)
Method in brief: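 THP-1 cells were exposed to compounds for 17 hrs at 37 C, after which secreted TNF-alpha was measured by homogeneous HTRF (TR-FRET) using cryptate- and XL665-labeled anti-TNF-alpha antibodies, read after 3 hr at room temperature.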

[15] = qHTS assay to identify small molecules that stimulate interleukin-8 (IL-8) secretion (AID 651758; active = well fitted activation curve with a large enough effect in the signal ratio; the % refers to the signal ratio; also: 0% is about no effect)
Method in brief: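 THP-1, 2000 cells/well; cpd 16 h, 37 C; add cryptate + XL665 anti-IL-8 Abs; RT 1-3 h; TR-FRET read.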

[16] = qHTS assay for environmental chemicals that activate the Aryl hydrocarbon Receptor (AhR) signaling pathway (AID 651777); conditions: 1A2-DRE human hepatoma cells, luciferase, 24 h; active compounds read high; also: % of control where 0% means no effect; nearly all actives have a fitted effect of over 15% in size
Method in brief: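 Measured luciferase activity, read 30 min after One-Glo addition at room temperature, from human hepatoma cells bearing a dioxin response element–CYP1A2 promoter reporter and exposed to compound for 24 hr at 37 C.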

[17] = target: Peroxisome proliferator-activated receptor alpha (Homo sapiens) (UniProt Q07869); assay: qHTS assay for small molecule agonists of the peroxisome proliferator-activated receptor alpha (PPARalpha) signaling pathway (AID 651778); conditions: PathHunter PPARalpha complementation, chemiluminescence, 6 h; active compounds read high; also: % of control where 0% means no effect
Method in brief: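 Cells plated at 2,000/well and held overnight at 37 C, 5% CO2, then compound added by pin tool for 6 hr; after PathHunter detection reagent and 60 min at room temperature, chemiluminescence from enzyme complementation was read.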

[18] = qHTS assay for small molecule agonists of the antioxidant response element (ARE) signaling pathway measured by Nrf2-dependant transcriptional activity (AID 720636; active = well fitted curve in the direction sought with a large enough effect in the repeat runs; an effect the other way counts as inactive or inconclusive;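 also: HepG2 cells with an ARE-driven luciferase reporter; % of control where 0% means no effect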)
Method in brief: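 In HepG2 cells engineered with an Nrf2-responsive luciferase gene, ARE induction was quantified as luminescence after 16 hr compound treatment at 37 C.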

[19] = qHTS assay for small molecule antagonists of the retinoid-related orphan receptor gamma (ROR-gamma) signaling pathway - cell viability counter screen (AID 720652; active = well fitted curve in the direction sought with a large enough effect in the repeat runs; an effect the other way counts as inactive or inconclusive;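 also: CHO reporter cells with doxycycline-induced ROR-gamma expression; series mostly up to about 92 µM; compound exposure lasted 16 hr before ATP read; % is scaled to controls: 0 for no effect and ±100 for the full control effect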)
Method in brief: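 Counter screen in CHO cells carrying TET-inducible ROR-gamma and an ROR response element-luciferase reporter; cells plated 5 hr, compound pinned, doxycycline added, then 16 hr at 37 C. Viability read as intracellular ATP by CellTiter-Glo luminescence.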

[20] = qHTS assay for small molecule agonists of the antioxidant response element (ARE) signaling pathway measured by Nrf2-dependant transcriptional activity - cell viability counter screen (AID 720653; active = well fitted curve in the direction sought with a large enough effect in the repeat runs; an effect the other way counts as inactive or inconclusive; also: % is scaled to controls: 0 for no effect and ±100 for the full control effect); conditions: ARE-bla HepG2 viability, CellTiter-Glo ATP luminescence, 16 h; active compounds read low
Method in brief: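 ARE-bla HepG2 cells (2,000/well) rested 5 hrs at 37C/5% CO2, then exposed to compounds in DMSO for 16 hrs. Viability was read in the same wells as intracellular ATP by luminescence, 30 min at room temperature after reagent addition.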

Sequence of Tumor necrosis factor (Homo sapiens) (P01375 whole entry, looked up): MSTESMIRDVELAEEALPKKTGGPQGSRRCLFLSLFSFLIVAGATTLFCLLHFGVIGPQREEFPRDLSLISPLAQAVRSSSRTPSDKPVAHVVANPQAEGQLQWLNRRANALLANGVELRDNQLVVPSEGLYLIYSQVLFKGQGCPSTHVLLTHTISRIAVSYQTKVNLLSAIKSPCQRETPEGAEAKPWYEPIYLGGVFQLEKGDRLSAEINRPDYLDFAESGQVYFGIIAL
Sequence of Peroxisome proliferator-activated receptor alpha (Homo sapiens) (Q07869 whole entry, looked up): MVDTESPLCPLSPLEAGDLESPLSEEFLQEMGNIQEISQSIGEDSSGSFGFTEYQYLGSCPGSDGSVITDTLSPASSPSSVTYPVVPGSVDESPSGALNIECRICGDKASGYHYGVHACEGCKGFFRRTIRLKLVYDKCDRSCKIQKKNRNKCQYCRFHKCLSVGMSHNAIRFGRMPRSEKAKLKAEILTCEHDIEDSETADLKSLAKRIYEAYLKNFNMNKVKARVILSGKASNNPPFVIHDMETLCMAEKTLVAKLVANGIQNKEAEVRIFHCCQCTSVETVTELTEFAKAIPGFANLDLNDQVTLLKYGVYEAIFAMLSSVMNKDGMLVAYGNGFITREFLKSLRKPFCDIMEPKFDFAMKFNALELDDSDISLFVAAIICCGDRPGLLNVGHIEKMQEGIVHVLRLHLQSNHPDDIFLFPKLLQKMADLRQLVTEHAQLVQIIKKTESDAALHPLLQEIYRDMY

CN(C)CCOC(c1ccccc1)c1ccccc1 (tested in a mixture with another compound)
inactive: outcome [1] | outcome [2] | outcome [3] | outcome [4] | outcome [5] | outcome [6] | outcome [7] | outcome [8] | outcome [9] | outcome [10] | outcome [11] | outcome [12] | outcome [13] | outcome [14] | outcome [15] | activation [16] 0.508% | max response [17] 0.237% | outcome [18] | outcome [19] | max response [20] -6.81%
